Measured values reported in PubChem BioAssay (NCATS).
Records with an inconclusive call do not appear. Values without a mark were called inactive. The source made the active and inactive calls. The call rests on the fitted dose curve; in most records, active means well fitted inhibition curve with a large enough effect; inconclusive means small, poorly fitted or top-dose-only effect; inactive means no such curve, though single readings can be large or run the other way.

Assay: Primary fluorescence-based thiol-reactive (MSTI) qHTS assay for identification of artifact compounds. (AID 1845221); further: nearly all actives have a fitted effect of over 65% in size;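 on activity change, negative = thiol reactive: thiol-reactive compounds lower the probe fluorescence signal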
Conditions: MSTI thiol-reactivity probe, 1 h; series mostly up to 53.8 µM; activity change, negative = thiol reactive: at the top concentration
Source text: PI: Alexander Tropsha Ph.D.
UNC Eshelman School of Pharmacy
University of North Carolina, Chapel Hill, North Carolina
Hits from high-throughput screening (HTS) of chemical libraries are often false positives due to their interference with the assay detection technology. In response to this problem, we generated the largest publicly available library of chemical liabilities and developed a free webtool to predict HTS artifacts, both of which are described herein. More specifically, we generated, curated, and integrated HTS datasets for thiol reactivity, redox activity, and luciferase (firefly and nano) activity. Using these curated datasets, we developed and validated several Quantitative Structure-Interference Relationship (QSIR) models to predict nuisance behavior. […] These models were employed for virtual profiling of the National Center for Advancing Translational Science's (NCATS) in-house library, and 256 compounds for each assay were selected for the experimental validation of nuisance behavior. The BA for these external predictions ranged from 58 to 78% for compounds within the applicability domains of the models. […] The models developed in this study, along with aggregation models previously developed by our group (SCAM Detective) were implemented in "Liability Predictor," an online tool which may be used as part of chemical library design or for triaging HTS hits. Both the models and the curated datasets are publicly available at https://liability.mml.unc.edu/.
SEQUENCE No. (e.g., 1, 2, 3, etc.); […] (e.g., Cells, Incubation, Reagent, etc.); VALUE; DESCRIPTION.
1; Reagent; 4 uL; […].
2; Compounds and control; 16 nL; Kalypsis pin tool (Wako USA) equipped with a 1536-well pin head.
4; Detection; Fluorescence, ViewLux microplate reader, 525 nm excitation, 598 nm emission.
NOTES (numbers refer to Sequence numbers above)
1. Assays determining (E)-2-(4-mercaptostyryl)-1,3,3-trimethyl-3H-indol-1-ium (MSTI) reactivity were performed as previously described in the literature with modifications for the quick identification of compounds reacting with thiol. In brief, 4 uL of MSTI or positive control Acetyl-MSTI (final concentrations of 4 uM and 4 uM, respectively) in assay buffer (2% DMSO in 1X PBS pH 7.4) was dispensed into all wells of a 1536-well assay plate (solid-bottom black plate; Greiner Bio One, Monroe, NC).
2. A Wako Pin-tool (Wako Automation, Richmond, VA) was used to transfer 16 nL of compounds (consisting of 7-plates in qHTS format, final concentration range 18.3 nM to 114 uM) or control MLS001163887 (final concentration range 1.22 nM to 40 uM).
3. Plates were centrifuged (121xg, 15 seconds) and incubated for 1 hour at room temperature protected from light.
4. Samples were read for fluorescence (Ex/Em = 525(20)/598(25) nm) on a ViewLux CCD imager (PerkinElmer). Data were normalized to Acetyl-MSTI (0% activity) and MSTI (100% activity) and the resulting percent inhibition data were fitted to a 4-parameter Hill equation using NCATS in-house software.
Potency means the concentration at half of the fitted maximal effect.

Row | Structure (SMILES) | activity change, negative = thiol reactive | Potency
1 | O=C(Nc1cccc(C(F)(F)F)c1)c1ccccc1NCc1ccncc1 | 223% | –
2 | CC1(C)CC[C@]2(C(=O)OC3OC(CO)C(O)C(O)C3O)CC[C@]3(C)C(=CCC4[C@@]5(C)CC[C@H](OC6OC(C(=O)O)C(O)C(O)C6O)C(CO)(CO)C5CC[C@]43C)[C@@H]2C1 (stereo not given in full) | 84.5% [at 11.5 µM] | –
3 | CC(=O)C1=C(O)C2c3c[nH]c4cccc(c34)CC2C(C)(C)N(C)C1=O (stereo not given) | – | 3.36 µM (active)
4 | CC1OC2OC3C(OCC(O)C3O)OC(=O)C34CCC(C)(C)CC3C3=CCC5C6(C)CC(O)C(OC7OC(CO)C(O)C(O)C7OC7OCC(OC(=O)CC(C)(O)CC(=O)OC1C(OC1OCC(O)C(O)C1O)C2O)C(O)C7O)C(C)(CO)C6CCC5(C)C3(C)CC4O (stereo not given) | 565% [at 25.6 µM] | –
5 | COc1ccc(Cl)cc1[C@@]1(F)C(=O)Nc2cc(C(F)(F)F)ccc21 | 43.3% | –
6 | CC[C@H]1OC(=O)[C@H](C)[C@@H](O[C@H]2C[C@@](C)(OC)[C@@H](O)[C@H](C)O2)[C@H](C)[C@@H](O[C@@H]2O[C@H](C)C[C@H](N(C)C)[C@H]2O)[C@](C)(O)C[C@@H](C)/C(=N/OCOCCOC)[C@H](C)[C@@H](O)[C@]1(C)O | 23.1% | –
7 | CC(C)c1ccc(NC(=O)C(c2ccccc2)N(C)C(=O)Cc2c[nH]c3ccccc23)cc1 (stereo not given) | 139% | –
8 | O=C(Nc1ncc(SCCN2CCCC2)s1)C1(c2ccc(S(=O)(=O)C3CC3)cc2)CC1C1CCCCC1 (stereo not given) | -7.15% | –
9 | CC(C)n1cnc2c(Nc3cccc(Cl)c3)nc(NCCO)nc21 | -9.2% | –
10 | CN1CCN(C(=O)c2ccc(Nc3nccc(-c4cccs4)n3)cc2Cl)CC1 | 91.5% | –
11 | CCCCOc1ccc(-c2cncc(C(=O)NCc3cccnc3N3CCOCC3)c2)cc1Cl | -1.32% | –
12 | CCOC(=O)CCC(=O)O[C@H]1[C@H](O[C@@H]2[C@@H](C)[C@H](O[C@H]3C[C@@](C)(OC)[C@@H](O)[C@H](C)O3)[C@@H](C)C(=O)O[C@H](CC)[C@@](C)(O)[C@H](O)[C@@H](C)C(=O)[C@H](C)CC2(C)O)O[C@H](C)C[C@@H]1N(C)C (stereo not given in full) | 27.5% | –
13 | CN(CC(=O)N(Cc1ccc(C2CCCCC2)cc1)c1ccc(C(=O)O)cc1)S(=O)(=O)c1c(F)c(F)c(F)c(F)c1F | 61% | –
14 | COc1ccccc1-c1cc(Nc2cccc(CS(N)(=O)=O)c2)ncn1 | 122% | –
15 | C[C@@H](CN1CCC(n2c(=O)[nH]c3cc(Cl)ccc32)CC1)NC(=O)c1ccc2ccccc2c1 | -22.2% | –
16 | N#C[C@@H]1C[C@@H]2C[C@@H]2N1C(=O)[C@@H](N)C12CC3CC(CC(O)(C3)C1)C2 | 2.59% | –
17 | FC(F)(F)c1ccc(CNc2ccc(Cc3c[nH]c4ncccc34)cn2)cc1 | 80.5% | –
18 | C=C1CC[C@@H]2[C@](C)(CO)[C@H](O)CC[C@@]2(C)[C@@H]1C/C=C1/C(=O)OC[C@@H]1O | 8.31% | –
19 | OC(CNCCc1c[nH]c2ccccc12)Cn1c2ccccc2c2ccccc21 (stereo not given) | 61.8% | –
20 | CCN1CCC[C@@H]1CNC(=O)c1ccc2c(c1)NC(=O)/C(=C/c1ccccc1F)S2 | 20.4% | –

Row | Structure (SMILES) | activity change, negative = thiol reactive | Potency
21 | C=C1C(=O)O[C@@H]2CC(C)=C([C@@H](C)CCCO)[C@@H](OC(=O)C(C)C)[C@H]12 | – | 14.7 µM (active)
22 | CC(=O)Nc1nc2c(Oc3cc(-c4ccc(C(F)(F)F)cc4)ncn3)cccc2s1 | -0.236% | –
23 | Cc1cc(C)c(-c2csc(NC(=O)c3ccccc3)n2)c(C)c1 | 238% | –
24 | CC(C)(C)c1ccc(-c2nc3ccccc3[nH]2)cc1 | 40.5% [at 25.6 µM] | –
25 | C[C@@H](O[C@H]1OCCN(Cc2n[nH]nc2CN(C)C)[C@H]1c1ccc(F)cc1)c1cc(C(F)(F)F)cc(C(F)(F)F)c1 | 24.3% | –
26 | Oc1ccc(Nc2nc(-c3ccc(Cl)cc3)cs2)cc1 | – | 1.5 µM (active)
27 | COc1ccc2c(c1)CN(C(=O)CCN1CCC(Cc3ccccc3)CC1)CCS2 | 19.5% [at 25.6 µM] | –
28 | CCS(=O)(=O)N(Cc1cccnc1)c1cccc(-c2ccc(C#N)cc2)c1 | 127% | –
29 | CC(CCC1(O)OC2CC3C4CC=C5CC(O[C@@H]6O[C@H](CO)[C@@H](O[C@@H]7O[C@H](CO)[C@@H](O)[C@H](O)[C@H]7O)[C@H](O)[C@H]6O[C@@H]6O[C@@H](C)[C@H](O)[C@@H](O)[C@H]6O)CCC5(C)C4CCC3(C)C2C1C)CO[C@@H]1O[C@H](CO)[C@@H](O)[C@H](O)[C@H]1O (stereo not given in full) | 204% [at 11.5 µM] | –
30 | Cn1cnc(-c2nccc3c(=O)[nH]c(OCCCC(F)(F)F)nc23)c1 | -6.51% | –
31 | Cn1nccc1Nc1nccc(-c2ccn([C@H](CO)c3ccc(Cl)c(F)c3)c(=O)c2)n1 | 959% | –
32 | CC(C)COc1ccc(CNC(=O)N(Cc2ccc(F)cc2)C2CCN(C)CC2)cc1 | 36.2% | –
33 | CCCc1c(C(C)C)nc(C(C)C)c([C@@H](C)O)c1-c1ccc(F)cc1O | 17.9% | –
34 | N#Cc1c[nH]c2c(C(=O)N3CCN(CCc4ccc(F)cc4)CC3)cccc12 | 184% | –
35 | COc1ccc(CNC(=O)Nc2ncc([N+](=O)[O-])s2)cc1 | – | 2.67 µM (active)
36 | COC(=O)/C=C/C(=O)N(O)CCCCNCc1ccc(COC(=O)Nc2cccc3ccccc23)cc1 | 1.11% | –
37 | COc1ccc(C2(CNC(=O)[C@](C)(Cc3c[nH]c4ccccc34)NC(=O)Nc3ccc([N+](=O)[O-])cc3)CCCCC2)nc1 | 96.3% | –
38 | CN(C)CCCNc1nc(CN2CCN(C(c3ccc(Cl)cc3)c3ccc(Cl)cc3)CC2)nc2ccccc12 | 94.5% | –
39 | CC(C)CCC[C@@H](C)[C@H]1CC[C@H]2[C@@H]3CC=C4C[C@@H](OC(=O)NCCN(C)C)CC[C@]4(C)[C@H]3CC[C@]12C | -18.9% | –
40 | CCCCc1nc(C)c(CC(=S)N(C)C)c(=O)n1Cc1ccc(-c2ccccc2-c2nn[nH]n2)cc1 | 116% | –
